# Autofluor 339 – intrinsic fluorescence of library compounds, ex339/em460 – biochemical, MLSMR library, data from DPM-DC assay, artefact control, profiling panel. compound autofluorescence, ex339/em460 nm, NADH buffer; stronger effect = higher value; 1 = no-compound wells, NADH background. fluorescence fold increase at 10 µM. 5.5% of 65,000 active. AID 709, 2007;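 active = at 10 µM, mean starting fluorescence two-fold or more over control wells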;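 note: signal is the first read of a kinetic run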
# DPM-DC inhibit – S. pneumoniae DPM-DC inhibitors, primary screen, biochemical, PK/LDH-coupled NADH fluorescence; purified DPM-DC; AID 556, 2006; diphosphomevalonate decarboxylase (Streptococcus pneumoniae D39); calls only at 10 µM; 0.49% of 65,000 active;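 active = the 320 compounds with the highest percent inhibition in the single-dose primary screen, excluding strongly autofluorescent ones, cut at about 32% in these data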;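 note: kinetic rate of NADH fluorescence loss reporting ADP formed by the decarboxylase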
# A340 absorber – compound light absorbance at 340 nm, profiling panel, artefact control, biochemical, MLSMR library, data from PS, PMK, MK assays | compound absorbance at 340 nm, fold over control | fold change at 10 µM | 65,000 tested, under 10 active | AID 708, 2007;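 active = at 10 µM dose, initial 340 nm absorbance at least 2 fold that of control wells; inactive = change under 2 fold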;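 note: initial absorbance extrapolated from kinetic A340 decline of NADH oxidation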
# Spn PMK inh – S. pneumoniae PMK inhibitors, primary screen, biochemical, mevalonate pathway, pilot trial included | phosphomevalonate kinase (Streptococcus pneumoniae D39) | purified PMK, PK/LDH-coupled NADH absorbance 340 nm | inhibition, % at 10 µM | 0.49% of 65,000 active | AID 539, 2006;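 active = top-ranked compounds by inhibition in the single 10 µM screen, taking a fixed number of the strongest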;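 note: 0% = full reaction with DMSO carrier and 100% = background rate without enzyme reaction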
# Spn MK inh – S. pneumoniae MK inhibitors, primary screen, biochemical, PK/LDH-coupled NADH absorbance; inhibition, % at 10 µM; AID 555, 2006; purified MK, PK/LDH-coupled NADH absorbance 340 nm; 0.48% of 65,000 active; mevalonate kinase [Streptococcus pneumoniae D39];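 active = ranked among the strongest by inhibition in the single 10 µM screen, a fixed top-ranked set picked for dose follow-up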
# NADH enzymes – inhibitors of PK/LDH coupling enzymes, profiling panel, artefact control, biochemical, MLSMR library | coupled PK/LDH NADH assays, four targets | IC50, µM (doses to about 10 µM), for inactives: at the top dose inhibition | 0.02% of 65,000 active | AID 774, 2007;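 active = single-dose screening hits from any of four coupled enzyme assays that gave an IC50 when retested across doses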;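 note: the DPM-DC format reads NADH fluorescence rather than 340 nm absorbance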
# * = called active by the depositor; i = inactive; · = not tested or not shown. A selection: hits, their analogues and other compounds. The true share with any hit is near 6.8%.
SMILES,Autofluor 339,DPM-DC inhibit,A340 absorber,Spn PMK inh,Spn MK inh,NADH enzymes
N#Cc1nc(-c2ccco2)oc1N1CCc2ccccc2C1,3.8*,·,1.1,8,8,8%
CCOC(=O)Cc1c(C)nc2c(-c3ccccc3)c[nH]n2c1=O,2.2*,·,1.1,9,3,6%
CN1C(=O)CC(N2CCN(c3ccc(Cl)c(Cl)c3)CC2)C1=O (stereo not given),1,i,1,0,0,0%
OC(C#Cc1ccccn1)c1cccs1 (stereo not given),0.9,i,0.98,16,12,14%
CCN(CC)C(=O)C1CCCN(Cc2ccccc2C(F)(F)F)C1 (stereo not given),1.1,i,1,0,45*,15%
Cn1c(=O)c2c(nc(CN3CCN(C(=O)c4ccco4)CC3)n2Cc2ccccc2F)n(C)c1=O,1.1,i,1,17,6,9%
CCn1c(=O)cc(OCC(=O)Nc2ccc(Cl)cn2)c2ccccc21,1.1,i,1,14,1,6%
N#Cc1ccccc1NC(=O)CSc1nccn1CCc1ccccc1,1.1,i,1,3,4,2%
O=C(COC(=O)c1cc(=O)[nH]c2ccccc12)NC(=O)NC1CCCCC1,2*,i,1.1,13,0,9%
COCCCNC(=O)Cn1nc(-c2ccc(C)cc2)ccc1=O,1.4,i,1,13,6,6%
Cc1cc(C)n(S(=O)(=O)Cc2ccccc2)n1,1,i,0.99,3,10,3%
O=C(O)C1CCN(c2nc(-c3ccccc3)nc3c2oc2ccccc23)CC1,1.2,i,1.1,6,10,5%
COC(=O)c1ccc(CN(c2ccc(C)cc2)S(=O)(=O)c2ccc3c(c2)OCCO3)o1,1.1,i,1,12,0,4%
CCn1c(-c2ccc(N(C)C)cc2)nc2ccccc21,3.9*,·,1.1,7,4,6%
CC(=O)c1cc2c(cc1NC(=O)c1cc(C)nn1-c1ccccc1)OCO2,2.2*,·,1.1,3,3,3%
CCC(Sc1nc(=O)cc(N)n1-c1ccccc1)C(=O)Nc1ccc(Cl)cn1 (stereo not given),1.1,i,1,8,4,4%
CCOc1ccccc1COC(=O)c1cccc(-n2cnnn2)c1,1.1,i,1,18,0,6%
N#Cc1c(-c2ccccc2)cc(C2CC2)nc1N,3.6*,·,1.1,3,1,2%
O=C1C(Cl)=C(NCC2CCCO2)C(=O)N1CCc1ccccc1 (stereo not given),1.1,i,1,2,5,3%
CCOc1ccccc1C(=O)Nc1ccc2nc(N3CCN(c4ncccn4)CC3)cc(C)c2c1,2.2*,·,1.1,9,4,7%
Cc1c(/C=N/n2cnnc2)c2ccccc2n1C,1,i,1.2,10,7,6%
CCc1nc2c(sc3nc(N4CCOCC4)c4c(c32)CC(C)(C)OC4)c(=O)o1,1.1,i,1,7,0,3%
CCN1CCN(C(=O)c2nn(-c3ccc(C)cc3)c(=O)c3c2c2ccccc2n3C)CC1,1.4,i,1,13,10,8%
Cc1cc(N2CCOCC2)nc2ccc(NC(=O)CCC(=O)N3CCCC(C)C3)cc12 (stereo not given),4.8*,·,1.1,6,7,7%
CC(=O)n1cc(Nc2ccccc2C(=O)O)c2ccccc21,2.2*,·,1.1,2,3,3%
O=C(Cn1cnc2c(nnn2Cc2ccc(F)cc2)c1=O)NCc1ccco1,1.1,i,0.98,11,15,9%
CCOC(=O)c1sc(NCCNc2nc(C)c(C(=O)OCC)s2)nc1C,1.1,i,1.1,2,2,1%
CC1CCN(C(=O)CSc2ccc3nnc(-c4ccccc4)n3n2)CC1,2.2*,i,0.99,7,5,5%
COc1ccc2[nH]c(=O)c(CN(CCCN3CCOCC3)C(=O)NCc3ccccc3)cc2c1,3.3*,i,1.1,14,7,13%
COc1ccc(C(=O)N2CCN(C(=O)CC(C)C)CC2)cc1OC,1.1,i,1,6,5,4%

# High-throughput results (PubChem BioAssay)
